Bioassay records: PubChem BioAssay, National Center for Advancing Translational Sciences (NCATS)
TDP1 cell noCPT: qHTS for Inhibitors of human tyrosyl-DNA phosphodiesterase 1 (TDP1): qHTS in cells in absence of CPT; Potency, µM (series often up to 46.2 µM), actives largely listed as inhibitors; 15% of 420,000 active; AID 686978, 2013; DT40 Tdp1-/- hTDP1 cells, no CPT, ATP luminescence, 48 h; also: nearly all actives have a fitted effect of over 55% in size
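Cells were dispensed at 400 per well, compounds added by pin tool, plates incubated ≥48 hr at 37 °C, then CellTiter-Glo added for 30 min at room temperature before luminescence reading. Line: DT40 Tdp1-/- complemented with hTDP1; camptothecin omitted.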
12-LOX inh: blocks human arachidonate 12S-lipoxygenase; 1.1% of 580,000 active; Potency, µM (titrated, usually from 108 µM), actives largely listed as inhibitors; P18054; purified 12hLO, xylenol orange hydroperoxide absorbance
Target sequence (P18054 whole entry, looked up): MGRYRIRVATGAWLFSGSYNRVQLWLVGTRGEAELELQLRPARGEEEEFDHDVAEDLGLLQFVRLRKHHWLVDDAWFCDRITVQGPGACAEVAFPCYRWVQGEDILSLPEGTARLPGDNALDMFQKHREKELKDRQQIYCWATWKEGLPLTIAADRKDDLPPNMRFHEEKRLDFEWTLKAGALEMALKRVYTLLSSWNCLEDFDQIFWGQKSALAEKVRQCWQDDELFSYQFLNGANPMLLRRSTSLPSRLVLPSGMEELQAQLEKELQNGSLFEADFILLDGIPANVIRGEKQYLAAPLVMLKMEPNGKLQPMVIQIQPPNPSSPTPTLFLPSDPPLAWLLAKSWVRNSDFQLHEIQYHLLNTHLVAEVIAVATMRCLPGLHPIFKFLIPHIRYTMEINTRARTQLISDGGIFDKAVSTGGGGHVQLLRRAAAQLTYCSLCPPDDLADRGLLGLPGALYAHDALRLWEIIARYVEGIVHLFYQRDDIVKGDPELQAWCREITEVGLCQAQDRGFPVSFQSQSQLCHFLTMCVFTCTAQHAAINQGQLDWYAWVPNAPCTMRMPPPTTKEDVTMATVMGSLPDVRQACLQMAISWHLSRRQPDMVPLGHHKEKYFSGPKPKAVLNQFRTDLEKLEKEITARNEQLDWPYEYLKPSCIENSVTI
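Purified human 12hLO at 150 nM in 25 mM Hepes, 0.01% Triton X-100, pH 7.0, preincubated 15 min at room temperature with compound. Reaction started with 40 uM arachidonic acid, 30 min at room temperature. Hydroperoxide measured by Fe-xylenol orange, 573/405 nm absorbance ratio.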
HT1080NT lethal: kills 2HG-producing HT-1080-NT fibrosarcoma cells; AID 686970; Potency, µM (top dose mostly 46.1 µM), actives largely listed as cytotoxic; HT-1080-NT fibrosarcoma viability, CellTiter-Glo ATP luminescence, 48 h; 1.6% of 360,000 active;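 also: NT is the 2HG producing partner of a matched IDH1 knockdown line; nearly all actives have a fitted effect of over 55% in size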
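Compounds were tested in concentration-response format on HT-1080-NT cells for 48 hours at 37 degrees C. Cell viability came from CellTiter-Glo luminescence; curves were classified by r2, response magnitude and activity.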
HT1080 IDH1KD tx: toxicity to HT-1080 IDH1 knockdown cells (counter line); HT-1080 IDH1 knockdown viability, ATP luminescence, 48 h; Potency, µM (top dose mostly 46.1 µM), most hits filed as cytotoxic; 2% of 360,000 active; AID 686971
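In this qHTS, HT-1080 cells depleted of IDH1 are exposed for 48 h at 37 °C to compound titrations. Toxicity is scored from CellTiter-Glo luminescence, with DMSO as full viability and medium alone as none.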
TDP1 cell CPT: growth inhibition of DT40 Tdp1-/-;hTDP1 cells with camptothecin (screen for TDP1 inhibitors); 12% of 420,000 active; AID 686979; Potency, µM (highest dose often 46.2 µM), actives largely listed as inhibitors; chicken DT40 Tdp1-/-;hTDP1 cells + 20 nM CPT, ATP luminescence, 48 h; also: nearly all actives have a fitted effect of over 55% in size
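Chicken DT40 Tdp1-/- cells stably complemented with human TDP1 were seeded at 400 cells/well in medium containing 20 nM camptothecin, exposed to pin-transferred compounds, and grown at 37 °C for at least 48 hr. Viability was read as ATP luminescence.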
IL1B secr inh: inflammasome signaling inhibition, IL-1 beta readout | THP-1 LPS/ATP IL-1B secretion, AlphaLISA, 16 h; active compounds read low | activity change, % at 57.5 µM | 4.7% of 360,000 active; in the data active = activity change below about -50%; inconclusive = mostly about -30% to -49%
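THP-1 cells pretreated 1 hr with compounds (up to 57.5 uM final), then stimulated with LPS (250 ng/mL final) plus ATP (1.25 mM final); secreted IL-1B measured by AlphaLISA after 16 hr, decreased signal indicating inhibition.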
Numbers stand for hits; - = inactive; ? = inconclusive; . = no result given; [ ] = remark or other dose. This excerpt belongs to a sample that is enriched for hits. Unless noted, calls follow the shape of the dose curve; as a rule, active = well fitted curve in the direction sought with a large enough effect; inconclusive = small, poorly fitted or top-dose-only effect, or another doubt; inactive = no such curve, though single readings can be large; an effect the other way counts as inactive or inconclusive.

SMILES | TDP1 cell noCPT | 12-LOX inh | HT1080NT lethal | HT1080 IDH1KD tx | TDP1 cell CPT | IL1B secr inh
O=C(Nc1ccccc1)N(Cc1c[nH]c2ccccc12)C1CCCCCC1 | 18µM | - | . | . | 12µM | .
O=C1NC(c2ccccc2Cl)Nc2ccccc21 (stereo not drawn) | 18µM | - | ? | ? | ? | -
CC1(C)Cc2c(ccc3ccccc23)C(=O)N1 | 21µM | - | - | - | ? | ?
Cc1[nH]ncc1CNC(=O)c1ccc(CC2CCN(S(C)(=O)=O)CC2)cc1 | . | - | . | . | . | .
CCOC(=O)c1cc(-c2ccc(C)cc2)n(CCC(=O)NCCN(C)C)c1C | - | - | ? | ? | ? | -
COc1cccc(C(=O)N(Cc2ccc(C)o2)C2CCS(=O)(=O)C2)c1 (stereo not drawn) | - | - | . | . | - | .
CCc1nc2c(OCCOc3ccc(F)cc3)cccn2c1N(C)C(=O)c1ccco1 | 16µM | - | - | - | 21µM | ?
COC(=O)c1cc(NC(=O)CN(c2ccccc2)S(=O)(=O)N(C)C)ccc1Cl | 23µM | - | . | . | ? | .
C[S+](=O)([O-])NCCn1ccc2cc(OC3CCN(c4ncccn4)CC3)cnc21 | . | - | . | . | . | .
COc1cc(NC(=O)Cn2c(=O)nc(-c3ccccc3F)c3cc(Cl)ccc32)cc(OC)c1 | 10µM | ? | . | . | 15µM | .
COc1cc(OC)cc(C(=O)N2CCC[C@H]2c2nc(-c3ccc(C)cc3)no2)c1 | . | - | . | . | . | .
CCCCNS(=O)(=O)c1ccc2nc(SCC(=O)Nc3ccccc3)[nH]c2c1 | 16µM | - | - | - | - | -
COc1cccc(N2CCN(c3nc(C(=O)NCc4cccc(C)c4)cs3)CC2)c1 | . | - | . | . | . | .
Cc1ocnc1C(=O)N1CCC2(CCC(=O)N(CC(C)O)C2)CC1 (stereo not drawn) | . | - | . | . | . | .
Oc1c(C(Nc2cccc(C(F)(F)F)c2)c2cccnc2)ccc2cccnc12 (stereo not drawn) | ? | ? | - | ? | ? | -
CCCCCCCOc1ccc(OC(=O)c2cccnc2)cc1 | 8.2µM | - | - | - | 5.17µM | -
Cc1ccc(S(=O)(=O)Nc2ccc3c(c2)C(=O)N([C@@H](C)CO)C[C@@H](C)[C@@H](CN(C)S(=O)(=O)c2ccccc2)OCCCC[C@H](C)O3)cc1 | 10µM | ? | - | - | 8.2µM | -
CC(C)(C)c1cc(NC(=O)c2c(F)cccc2Cl)n(-c2ccccc2)n1 | ? | - | - | - | ? | -
O=C(Nc1nccs1)c1cc([N+](=O)[O-])ccc1Cl | ? | - | ? | ? | ? | -
O=C(C=Cc1ccccc1F)c1ccccc1 | ? | - | ? | ? | ? | -65.2
Cc1cc(NC(=O)N2CCC(Oc3ncccc3C(=O)N(C)C)C2)ccc1Br (stereo not drawn) | . | - | . | . | . | .
COc1ccc(S(=O)(=O)N2CCN(c3ccc4nnc(-c5ccc(F)cc5)n4n3)CC2)cc1 | 15µM | ? | - | - | 12µM | -
Cc1cccc(N2CCN(C(=O)CCNS(=O)(=O)c3ccc4c(c3)CCN4C(=O)C3CC3)CC2)c1C | 18µM | - | . | . | 18µM | .
O=C(CCCC(=O)OCC(=O)c1cccc([N+](=O)[O-])c1)Nc1cc(C(F)(F)F)ccc1Cl | . | - | . | . | . | .
CN(Cc1ccccc1)C(=O)c1cccc(NC(=O)C2CCCN(C(=O)OC(C)(C)C)C2)c1 (stereo not drawn) | 16.4µM | - | - | - | 18.4µM | -
SMILES | TDP1 cell noCPT | 12-LOX inh | HT1080NT lethal | HT1080 IDH1KD tx | TDP1 cell CPT | IL1B secr inh
Cc1ccc(NC(=O)c2ccc(N3C(=O)C4CC=C(Cl)CC4C3=O)cc2)cc1 (stereo not drawn) | 16µM | - | - | - | ? | -
CC(OC(=O)c1sc2cc(F)ccc2c1Cl)C(N)=O (stereo not drawn) | . | - | . | . | . | .
Cc1noc(C2CC3(CCN(C(=O)c4cccn4C)CC3)CN2C)n1 (stereo not drawn) | . | - | . | . | . | .
O=C(Nc1ccncc1)c1cc2ccccc2cc1O | 12µM | - | ? | ? | ? | -88
CC1CCCCN1c1ncnc2ccccc12 (stereo not drawn) | 10µM | - | 18µM | - | 23µM | -
COC(=O)c1cn[nH]c1NC(=S)Nc1ccc(C)cc1Cl | ? | - | - | - | ? | -
CC(=O)c1ccc(OCc2ccc(C(=O)c3ccccc3)cc2)cc1 | 8.2µM | - | - | - | 10.3µM | -60.5
CN=c1scc(C)n1/N=C/c1ccco1 | . | - | . | . | . | .
O=c1c2ccccc2nc(N/N=C/c2ccc(O)cc2)n1O | - | - | - | - | ? | -
COCCn1c(SCC(=O)c2cc(C)ccc2C)nnc1-c1ccc(Cl)cc1 | . | - | . | . | . | .
CC(Sc1cc(C(=O)NC2CC2)c2ccccc2n1)C(=O)N1CCCC1 (stereo not drawn) | . | - | . | . | . | .
